Experimental data taken from the supplement of paper PMC6089552.
Out of some 3,200 compounds screened, about 300 (9.4%) showed activity. Only a selection was taken, and actives are over-represented in it overall.

Tested on: A673/TR/shEF
Assay: cell viability (LOESS-normalised, relative to median of negative controls) (log2 ratio); higher = more viable cells (less compound effect), active = hit call of the paper (over 3 MAD below the median)
Details: treatment time: 72 h
Outline: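 A673/TR/shEF Ewing sarcoma cells were plated at 1,500 per well in 384-well plates and cultured with or without doxycycline, added 24 h before compounds, to induce EWS-FLI1 shRNA knockdown. Library compounds at two or more concentrations, alongside DMSO controls, were applied for three days. Cell viability was measured by CellTiter-Glo luminescence on an Envision reader. Readings were LOESS-corrected per plate, divided by the median of negative controls and log2-transformed, and hits were wells lying at least three median absolute deviations from the median of all screened wells.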

[1] = 0.25 µM, library screen: screen2, EWS-FLI1 expression: high (no doxycycline)
[2] = 0.25 µM, library screen: screen2, EWS-FLI1 expression: low (doxycycline-induced shRNA knockdown)
[3] = 2.5 µM, library screen: screen2, EWS-FLI1 expression: high (no doxycycline)
[4] = 2.5 µM, library screen: screen2, EWS-FLI1 expression: low (doxycycline-induced shRNA knockdown)
[5] = 0.103 µM, library screen: screen3, EWS-FLI1 expression: high (no doxycycline)
[6] = 0.103 µM, library screen: screen3, EWS-FLI1 expression: low (doxycycline-induced shRNA knockdown)
[7] = 0.25 µM, library screen: screen1, EWS-FLI1 expression: high (no doxycycline)
[8] = 0.25 µM, library screen: screen1, EWS-FLI1 expression: low (doxycycline-induced shRNA knockdown)
[9] = 0.308 µM, library screen: screen3, EWS-FLI1 expression: high (no doxycycline)
[10] = 0.308 µM, library screen: screen3, EWS-FLI1 expression: low (doxycycline-induced shRNA knockdown)
[11] = 0.926 µM, library screen: screen3, EWS-FLI1 expression: high (no doxycycline)
[12] = 0.926 µM, library screen: screen3, EWS-FLI1 expression: low (doxycycline-induced shRNA knockdown)
[13] = 2.5 µM, library screen: screen1, EWS-FLI1 expression: high (no doxycycline)
[14] = 2.5 µM, library screen: screen1, EWS-FLI1 expression: low (doxycycline-induced shRNA knockdown)
[15] = 2.8 µM, library screen: screen3, EWS-FLI1 expression: high (no doxycycline)
[16] = 2.8 µM, library screen: screen3, EWS-FLI1 expression: low (doxycycline-induced shRNA knockdown)
[17] = 8.3 µM, library screen: screen3, EWS-FLI1 expression: high (no doxycycline)
[18] = 8.3 µM, library screen: screen3, EWS-FLI1 expression: low (doxycycline-induced shRNA knockdown)
[19] = 25 µM, library screen: screen3, EWS-FLI1 expression: high (no doxycycline)
[20] = 25 µM, library screen: screen3, EWS-FLI1 expression: low (doxycycline-induced shRNA knockdown)

Measured: cell viability (log2)

C[C@H]1CCC/C=C/[C@@H]2C[C@H](O)C[C@H]2[C@H](O)/C=C/C(=O)O1
active: [1] -0.127 | [2] -0.561 | [3] -3.76 | [4] -3.56

CN1[C@@H]2CC[C@H]1CC(OC(=O)C(CO)c1ccccc1)C2 (stereo partly drawn)
inactive: [5] -0.0138 | [6] 0.0399 | [7] 0.0603 | [8] 0.0968 | [9] -0.021 | [10] -0.00749 | [11] -0.0329 | [12] 0.092 | [13] 0.15 | [14] 0.157 | [15] -0.023 | [16] -0.00135 | [17] -0.0414 | [18] -0.0331 | [19] -0.025 | [20] 0.0734

NCCc1ccc(O)cc1
inactive: [7] 0.0239 | [8] 0.0662 | [1] 0.157 | [2] 0.123 | [13] 0.134 | [14] 0.0729 | [3] 0.116 | [4] 0.0531

COc1cc(CCN)ccc1O
inactive: [1] 0.212 | [2] 0.0815 | [3] 0.12 | [4] 0.0385

NCCc1ccc(S(=O)(=O)F)cc1
inactive: [2] 0.067 | [3] -0.0377 | [4] 0.0161
active: [1] -0.0889

COc1ccc2c(c1O)-c1c3c(cc4c1[C@H](C2)N(C)CC4)OCO3
inactive: [1] 0.104 | [2] 0.0658 | [3] 0.0733 | [4] 0.132

COc1cc([C@@H]2c3cc4c(cc3[C@H](OC(C)=O)[C@H]3COC(=O)[C@H]23)OCO4)cc(OC)c1OC
active: [7] -3.77 | [8] -0.983 | [13] -3.58 | [14] -1.13

COc1ccc2c(c1OC)C(=O)O[C@H]2[C@H]1c2cc3c(cc2CCN1C)OCO3
inactive: [7] 0.11 | [8] 0.0969 | [13] -0.0012 | [14] 0.0503

COc1cc([C@@H]2c3cc4c(c(O)c3C[C@H]3COC(=O)[C@@H]32)OCO4)cc(OC)c1OC
active: [13] -3 | [14] -0.852
inactive: [7] 0.0843 | [8] 0.0231

COc1ccc2c(c1OC)C(=O)O[C@H]2[C@@H]1c2cc3c(cc2CCN1C)OCO3
inactive: [1] 0.0965 | [2] 0.0835 | [3] 0.18 | [4] 0.113

COc1cc([C@@H]2c3cc4c(cc3[C@H](O)[C@H]3COC(=O)[C@@H]23)OCO4)cc(OC)c1OC
inactive: [7] 0.0302 | [8] 0.00961
active: [13] -2.1 | [14] -0.572

COc1cc([C@@H]2c3cc4c(cc3[C@H](O)[C@H]3COC(=O)[C@H]23)OCO4)cc(OC)c1OC
inactive: 0.025 µM, library screen: screen2, EWS-FLI1 expression: high (no doxycycline) 0.106 | 0.025 µM, library screen: screen2, EWS-FLI1 expression: low (doxycycline-induced shRNA knockdown) 0.109 | [1] 0.0134 | [2] 0.0379
active: [7] -3.56 | [8] -1.09 | [13] -4.23 | [14] -0.986 | [3] -1.33 | [4] -0.175 | 25 µM, library screen: screen2, EWS-FLI1 expression: high (no doxycycline) -2.9 | 25 µM, library screen: screen2, EWS-FLI1 expression: low (doxycycline-induced shRNA knockdown) -0.496

CCCN(CCC)[C@@H]1CCc2c(F)ccc(O)c2C1
inactive: [1] 0.13 | [2] 0.0763 | [3] 0.181 | [4] 0.101

O=C1NCN(c2ccccc2)C12CCN(CC1COc3ccccc3O1)CC2 (stereo not drawn)
inactive: [1] 0.177 | [2] 0.0806 | [3] 0.104 | [4] 0.0692

C/C=C(\C)C(=O)O[C@H]1C[C@@H](OC(C)=O)[C@@]2(C(=O)OC)CO[C@H]3[C@@H](O)[C@@](C)([C@]45O[C@@]4(C)[C@H]4C[C@@H]5O[C@@H]5OC=C[C@@]54O)[C@H]4[C@]1(CO[C@]4(O)C(=O)OC)[C@@H]32
inactive: [7] 0.103 | [8] 0.0233 | [13] 0.139 | [14] -0.02

Cc1cccc(C)c1NC(=O)CN1CCCC1=O
inactive: [5] 0.119 | [6] -0.000586 | [9] 0.107 | [10] 0.118 | [11] 0.135 | [12] 0.0891 | [15] 0.156 | [16] 0.0751 | [17] 0.15 | [18] 0.0489 | [19] 0.154 | [20] 0.0876

O=c1ccc2cc(O[C@@H]3OC(CO)[C@@H](O)C(O)C3O)c(O)cc2o1 (stereo partly drawn)
inactive: [7] 0.0986 | [8] -0.0879 | [13] 0.201 | [14] 0.107

CC(C)N(C(=O)SCC(Cl)=C(Cl)Cl)C(C)C
inactive: [7] 0.0806 | [8] 0.0889 | [13] -0.00898 | [14] 0.0996

CC1=C2C[C@H]3[C@@H](CC=C4C[C@@H](O)CC[C@@]43C)[C@@H]2CC[C@]12O[C@@H]1C[C@H](C)CN[C@H]1[C@H]2C
inactive: [5] 0.00521 | [6] 0.0036 | [9] 0.012 | [10] 0.0389 | [11] -0.00313 | [12] 0.0472 | [15] 0.0157 | [16] 0.0183 | [17] -0.0322 | [18] 0.102 | [19] -0.00963 | [20] 0.053

Cc1cccc(CN2CCN(Cc3ccc(F)cc3)CC2)c1
inactive: [7] 0.0688 | [8] 0.0518 | [13] 0.143 | [14] 0.0989

C[C@H]1OC[C@@H](C[N+](C)(C)C)O1
inactive: [1] 0.185 | [2] 0.123 | [3] 0.146 | [4] 0.0964

C[C@H]1O[C@@H](C[N+](C)(C)C)CS1
inactive: [1] 0.209 | [2] 0.0237 | [3] -0.0233 | [4] 0.035

O=C(OC1CC2CCC(C1)[N+]21CCCC1)C(O)(c1ccccc1)c1ccccc1 (stereo not drawn)
inactive: [5] 0.0271 | [6] 0.0529 | [9] 0.0379 | [10] 0.0384 | [11] -0.0177 | [12] 0.0427 | [15] 0.0921 | [16] 0.0957 | [17] 0.022 | [18] 0.0679 | [19] 0.0665 | [20] 0.0295

C=C1[C@H]2CCC3[C@@](CC[C@@H]4[C@H](C(=O)O)C[C@@H](O[C@H]5O[C@H](CO)[C@@H](OS(=O)(=O)O)[C@H](OS(=O)(=O)O)[C@H]5OC(=O)CC(C)C)C[C@@]34C)(C2)[C@H]1O (stereo partly drawn)
inactive: [7] 0.138 | [8] 0.098 | [13] 0.0683 | [14] 0.0267

COc1nc(NC(C)C)nc(NC(C)C)n1
inactive: [7] -0.00161 | [8] 0.0381 | [13] 0.104 | [14] 0.186

COC(=O)/C=C(\C)OP(=O)(OC)OC
inactive: [7] -0.00893 | [8] -0.0133 | [13] 0.034 | [14] 0.0603

CCC(C)C(OC(C)=O)C(=O)O[C@H]1[C@H](O)C2[C@@]3(C)C=CC(=O)C(C)(C)C3C[C@@H](OC(=O)C(O)C(C)C)[C@@]2(C)[C@@]23O[C@@H]2C[C@@H](c2ccoc2)[C@]13C (stereo partly drawn)
inactive: [7] 0.0564 | [8] 0.0957 | [13] 0.0934 | [14] 0.141

CN(C)[C@@H]1C(=O)C(C(N)=O)=C(O)[C@@]2(O)C(=O)C3=C(O)c4c(O)cccc4[C@@](C)(O)[C@H]3C[C@@H]12
inactive: [8] 0.111 | [13] -0.0332 | [14] 0.155
active: [7] -0.127

CN(C)[C@@H]1C(=O)C(C(N)=O)=C(O)[C@@]2(O)C(=O)C3=C(O)c4c(O)cccc4[C@@](C)(O)[C@H]3[C@H](O)[C@@H]12
inactive: [5] 0.0702 | [6] 0.0143 | [7] 0.0991 | [8] 0.163 | [9] 0.0382 | [10] 0.159 | [11] 0.119 | [12] 0.101 | [13] 0.158 | [14] 0.172 | [15] 0.158 | [16] 0.126 | [17] 0.103 | [18] 0.0656 | [19] 0.0616 | [20] 0.0848

CN1Cc2c(ccc3c2OCO3)[C@@H]2[C@H]1c1cc3c(cc1C[C@@H]2O)OCO3
inactive: [7] 0.0821 | [8] 0.0876 | [13] -0.0483 | [14] 0.0764

Ic1ccccc1CN[C@H]1C2CCN(CC2)[C@H]1C(c1ccccc1)c1ccccc1
inactive: [1] 0.128 | [2] 0.206 | [3] 0.245 | [4] 0.191

CC1(C)C(=O)C=C[C@]2(C)C1=C(O)C(=O)[C@@]1(C)[C@H]2CC[C@]2(C)[C@@H](c3ccoc3)C[C@@H]3O[C@]312
inactive: [7] 0.0131 | [8] 0.0981 | [13] -0.0522 | [14] 0.0901

CCCC(C)C1(CC)C(=O)NC(=S)NC1=O (stereo not drawn)
inactive: [7] 0.047 | [8] -0.0503 | [13] 0.164 | [14] 0.136

CNC(=O)Oc1cccc2c1OC(C)(C)O2
inactive: [7] 0.147 | [8] 0.159 | [13] 0.155 | [14] 0.0893

CCCCCC[C@H]1C(=O)O[C@H](C)[C@H](NC(=O)c2cccc(NC=O)c2O)C(=O)O[C@@H](C)[C@@H]1OC(=O)CC(C)C
active: [7] -0.888 | [8] -0.636 | [13] -1.71 | [14] -0.774

Cc1ccc2cc3c(ccc4ccccc43)c3c2c1CC3
inactive: [7] 0.0577 | [8] -0.00243 | [13] 0.111 | [14] 0.12

CC(C)Oc1cccnc1N(C)C1CCN(Cc2ccc(I)cc2)CC1
inactive: [1] 0.0944 | [2] 0.0215 | [3] 0.21 | [4] 0.0697
